Data as given in PubChem BioAssay (NCI).
“And” between values parts separate entries of the source, which are not always exact repeats. Identical values can stand only once. About 79,000 compounds went through this panel and 15% of them were active in at least one assay; those are over-represented in the sample as a whole. The source made the active and inactive calls. No stated cut-off is given here; in the data, active means growth inhibition above about 70%; inactive means the rest.

How the values were obtained:
[1] = NCI Yeast Anticancer Drug Screen. Data for the rad50 strain (AID 155);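 further: 0% = growth of vehicle-only cultures of the same strain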; details: S. cerevisiae rad50 strain growth inhibition, stronger effect = higher value
Procedure, shortened: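 Relative growth inhibition (compound vs vehicle) was measured in yeast with a defined repair-gene alteration.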

[2] = NCI Yeast Anticancer Drug Screen. Data for the mec2-1 strain (AID 157); details: S. cerevisiae mec2-1 strain, stronger effect = higher value
Procedure, shortened: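 Strain: mec2-1 (DNA repair/cell cycle alteration). Compound exposure, then growth measured; inhibition expressed relative to vehicle.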

[3] = NCI Yeast Anticancer Drug Screen. Data for the sgs1 mgt1 strain (AID 161);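 further: 0% = growth of cultures given vehicle only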; details: S. cerevisiae sgs1 mgt1 strain, stronger effect = higher value
Procedure, shortened: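 Mutant yeast exposed to compound; growth scored against vehicle-only wells.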

[4] = NCI Yeast Anticancer Drug Screen. Data for the cln2 rad14 strain (AID 165);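 further: 0% = growth equal to vehicle treated cultures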; details: S. cerevisiae cln2 rad14 strain, stronger effect = higher value
Procedure, shortened: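 Compounds are applied to the cln2 rad14 yeast strain, and growth is then compared with that of vehicle-treated cultures to give inhibition.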

[5] = NCI Yeast Anticancer Drug Screen. Data for the bub3 strain (AID 167); details: S. cerevisiae bub3 mutant strain, stronger effect = higher value
Procedure, shortened: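 Screening used yeast with an engineered genetic alteration affecting cell cycle control. Compound-exposed cultures were compared with vehicle cultures, and reduced growth was taken as inhibition.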

[6] = NCI Yeast Anticancer Drug Screen. Data for the mlh1 rad18 strain (AID 175); details: S. cerevisiae mlh1 rad18 strain growth inhibition, stronger effect = higher value
Procedure, shortened: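 Read-out is yeast growth inhibition, calculated against vehicle-only controls. The compound was applied to a strain engineered with DNA damage repair alterations.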

[7] = at 5.0 µM (retest, dose inferred, filed as 0.5)
[8] = at 50.0 µM (retest, dose inferred, filed as 5.0)

Measured: growth inhibition

NNc1n[nH]c(=S)n1N
inactive: [1]; at 50.0 µM 7.2% and 1.8% and 15.1% | [2]; at 50.0 µM -5.4% and 0.5% and -6.15% | [3]; at 50.0 µM 9.8% and -4.35% and 4.1% | [4]; at 50.0 µM 8.7% and 13% and 5.85% | [5]; at 50.0 µM 9.3% and 17% and 0.45% | [6]; at 50.0 µM 17.6% and -1.5% and -1.65%

[Br][Cd][Br].c1ccc([PH+](c2ccccc2)c2ccccc2)cc1.c1ccc([PH+](c2ccccc2)c2ccccc2)cc1
active: [2]; [8] 84% | [2]; at 50.0 µM 89.5% | [3]; at 50.0 µM 94.9% | [4]; [8] 89% | [4]; at 50.0 µM 92.4% | [5]; [8] 93% | [5]; at 50.0 µM 92.5% | [6]; [8] 92% | [6]; at 50.0 µM 94.7%
inactive: [2]; [7] 20% | [3]; [7] 18% | [3]; [8] 55% | [4]; [7] 4% | [5]; [7] 21% | [6]; [7] 18%

c1ccc2c(c1)[As]=c1ccccc1=[As]2 (configuration not stated)
inactive: [1]; [7] 65% | [3]; [7] 58%
active: [1]; [8] 99% | [1]; at 50.0 µM 89% | [2]; [7] 95% | [2]; [8] 99% | [2]; at 50.0 µM 91.5% | [3]; [8] 99% | [3]; at 50.0 µM 92% | [5]; [7] 91% | [5]; [8] 98% | [5]; at 50.0 µM 90.2% | [6]; [7] 72% | [6]; [8] 99% | [6]; at 50.0 µM 91.4%

CNCC(O)c1cn(C)c2ccccc12 (configuration not stated)
inactive: [1]; [7] 4% | [1]; [8] 0% | [1]; at 50.0 µM 45% | [3]; [7] 3% | [3]; [8] 5% | [3]; at 50.0 µM 25.1% | [4]; [7] 6% | [4]; [8] 2% | [4]; at 50.0 µM 22.1% | [5]; [7] 4% | [5]; [8] 0% | [5]; at 50.0 µM 48.9% | [6]; [7] 0% | [6]; [8] -2% | [6]; at 50.0 µM 40.9%

CC1(C)OCC(COC(=O)C=[N+]=[N-])O1 (configuration not stated)
inactive: [1]; [7] 0% | [1]; [8] -10% | [1]; at 50.0 µM 2.75% | [2]; [7] 0% | [2]; [8] -7% | [2]; at 50.0 µM 0.75% | [3]; [7] 11% | [3]; [8] -4% | [3]; at 50.0 µM -7.5% | [5]; [7] 2% | [5]; [8] -3% | [5]; at 50.0 µM -2.25% | [6]; [7] -2% | [6]; [8] -14% | [6]; at 50.0 µM 42.5%

O=C1c2ccccc2[Se](=O)N1c1ccccc1 (configuration not stated)
inactive: [1]; [7] 50% | [2]; [7] 61% | [4]; [7] 45%
active: [1]; [8] 96% | [1]; at 50.0 µM 93.1% | [2]; [8] 99% | [2]; at 50.0 µM 93.9% | [4]; [8] 98% | [4]; at 50.0 µM 91.7% | [5]; [7] 72% | [5]; [8] 99% | [5]; at 50.0 µM 90.8% | [6]; [7] 83% | [6]; [8] 98% | [6]; at 50.0 µM 90.8%

CC(O)([CH2][Hg][Cl])C(O)[CH2][Hg][Cl] (configuration not stated)
active: [1]; [7] 98% | [1]; [8] 99% | [1]; at 50.0 µM 99.2% | [2]; [7] 99% | [2]; [8] 100% | [2]; at 50.0 µM 99.5% | [3]; [7] 98% | [3]; [8] 99% | [3]; at 50.0 µM 99.3% | [5]; [7] 99% | [5]; [8] 99% | [5]; at 50.0 µM 99.4% | [6]; [7] 99% | [6]; [8] 99% | [6]; at 50.0 µM 97.5%

C/C(=N\N=C(/[Se])N1CC2CCC(CC2)C1)c1ccccn1
inactive: [2]; [7] 40% | [3]; [7] 53% | [4]; [7] 32% | [4]; [8] 65% | [5]; [7] 51% | [6]; [7] 64%
active: [2]; [8] 80% | [2]; at 50.0 µM 90.2% | [3]; [8] 73% | [3]; at 50.0 µM 89.5% | [4]; at 50.0 µM 85.2% | [5]; [8] 81% | [5]; at 50.0 µM 90.3% | [6]; [8] 84%

[Ni+2].[O-][Cl+3]([O-])([O-])O.c1ccc([PH+](CC[PH+](c2ccccc2)c2ccccc2)c2ccccc2)cc1.c1ccc([PH+](CC[PH+](c2ccccc2)c2ccccc2)c2ccccc2)cc1
inactive: [1]; [7] 4% | [1]; [8] 13% | [1]; at 50.0 µM 48.6% | [2]; [7] -1% | [2]; [8] 12% | [2]; at 50.0 µM 41.8% | [5]; [7] 4% | [5]; [8] 31% | [5]; at 50.0 µM 43.9% | [6]; [7] 3% | [6]; [8] 26%
active: [6]; at 50.0 µM 72%

O=S(=O)(O)O
inactive: [6]; at 50.0 µM -10.7% and 13.2% and -10.6%

COc1cc2c(cc1OC)C13CCN4CC5=CCOC6CC(=O)N2C1C6C5CC43 (configuration not stated) (tested in a mixture with another compound)
inactive: [1]; [7] -6% | [1]; [8] -24% | [1]; at 50.0 µM 7.15% [middle of 6 runs] | [2]; [7] -2% | [2]; [8] 1% | [3]; [7] -13% | [3]; [8] -8% | [4]; [7] -3% | [4]; [8] 2% | [5]; [7] 0% | [5]; [8] -2% | [5]; at 50.0 µM -1.4% [middle of 6 runs] | [6]; [7] -2% | [6]; [8] -4%

[Pt].c1ccc(P(CCP(c2ccccc2)c2ccccc2)CCP(c2ccccc2)c2ccccc2)cc1
active: [2]; at 33.0 µM 94% | [2]; [8] 94% | [2]; at 50.0 µM 85.2% | [2]; at 100.0 µM 94% | [3]; [8] 90% | [3]; at 50.0 µM 82% | [4]; [8] 91% | [4]; at 50.0 µM 79.2% | [5]; at 33.0 µM 96% | [5]; [8] 91% | [5]; at 50.0 µM 75.7% | [5]; at 100.0 µM 95% | [6]; [8] 92% | [6]; at 50.0 µM 75.8%
inactive: [2]; at 1.2 µM -27% | [2]; at 3.7 µM -14% | [2]; [7] -3% | [2]; at 11.0 µM 6% | [3]; [7] 8% | [4]; [7] 43% | [5]; at 1.2 µM 8% | [5]; at 3.7 µM 4% | [5]; [7] 4% | [5]; at 11.0 µM 26% | [6]; [7] 16%
